Data from PubChem BioAssay (Tox21).
Inconclusive results are not listed. Where a call stands in place of a potency, no number is given. Calls of active or inactive are those of the source. Unless noted, calls come from the whole dose curve; as a rule, active = well fitted curve in the direction sought with a large enough effect in the repeat runs; inconclusive = weak or mixed curves; inactive = no such curve, though single readings can be large; an effect the other way counts as inactive or inconclusive.

Legend:
[1] = qHTS assay to identify aromatase inhibitors - cell viability counter screen (AID 743084);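 note: cells stimulated with testosterone during compound exposure; nearly all actives have a fitted effect of over 55% in size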; note: potency is the fitted concentration of half-maximal effect
[2] = target: Aryl hydrocarbon receptor (Homo sapiens) (UniProt P35869); assay: qHTS assay to identify small molecule that activate the aryl hydrocarbon receptor (AhR) signaling pathway (AID 743085); note: nearly all actives have a fitted effect of over 15% in size; note: potency is the fitted concentration of half-maximal effect;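 for activation: HG2L7.5c1 human HepG2 liver cells with stably integrated DRE-driven firefly reporter; series mostly up to about 70 µM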
Aryl hydrocarbon receptor (Homo sapiens), sequence (P35869 whole entry, looked up): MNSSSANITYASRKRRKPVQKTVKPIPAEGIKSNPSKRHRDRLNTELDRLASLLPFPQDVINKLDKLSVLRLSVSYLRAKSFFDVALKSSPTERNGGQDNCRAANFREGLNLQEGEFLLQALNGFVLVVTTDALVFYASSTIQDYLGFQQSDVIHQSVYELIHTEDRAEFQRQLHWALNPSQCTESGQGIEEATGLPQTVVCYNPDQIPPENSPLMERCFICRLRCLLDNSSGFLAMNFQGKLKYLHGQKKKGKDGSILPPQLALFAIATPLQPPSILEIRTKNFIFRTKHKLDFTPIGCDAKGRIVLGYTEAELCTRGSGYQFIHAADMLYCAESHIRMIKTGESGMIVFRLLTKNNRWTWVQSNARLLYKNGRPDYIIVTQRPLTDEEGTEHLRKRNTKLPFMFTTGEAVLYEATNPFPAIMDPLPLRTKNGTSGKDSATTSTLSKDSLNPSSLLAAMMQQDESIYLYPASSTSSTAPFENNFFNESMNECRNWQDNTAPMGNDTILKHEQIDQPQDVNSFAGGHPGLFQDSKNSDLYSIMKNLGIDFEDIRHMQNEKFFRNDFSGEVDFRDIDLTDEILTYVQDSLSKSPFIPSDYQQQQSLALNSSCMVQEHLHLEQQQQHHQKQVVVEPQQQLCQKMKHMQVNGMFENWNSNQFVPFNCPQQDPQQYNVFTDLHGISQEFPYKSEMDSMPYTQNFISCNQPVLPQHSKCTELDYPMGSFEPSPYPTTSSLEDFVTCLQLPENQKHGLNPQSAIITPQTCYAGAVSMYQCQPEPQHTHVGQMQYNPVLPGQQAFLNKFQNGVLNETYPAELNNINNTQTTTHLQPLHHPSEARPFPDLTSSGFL
In short: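 Compounds were tested in HepG2 hepatocellular carcinoma cells harbouring a stably integrated luciferase gene under control of 20 DREs. Increased reporter signal after 24 h treatment at 37C was taken as AhR activation.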

[3] = target: Peroxisome proliferator-activated receptor gamma (Homo sapiens) (UniProt P37231); assay: qHTS assay to identify small molecule agonists of the peroxisome proliferator-activated receptor gamma (PPARg) signaling pathway (AID 743094; active = well fitted activation curve with a large enough effect in the signal ratio in the repeat runs, not every such curve was filed as active; the % refers to the signal ratio)
Peroxisome proliferator-activated receptor gamma (Homo sapiens), sequence (P37231 whole entry, looked up): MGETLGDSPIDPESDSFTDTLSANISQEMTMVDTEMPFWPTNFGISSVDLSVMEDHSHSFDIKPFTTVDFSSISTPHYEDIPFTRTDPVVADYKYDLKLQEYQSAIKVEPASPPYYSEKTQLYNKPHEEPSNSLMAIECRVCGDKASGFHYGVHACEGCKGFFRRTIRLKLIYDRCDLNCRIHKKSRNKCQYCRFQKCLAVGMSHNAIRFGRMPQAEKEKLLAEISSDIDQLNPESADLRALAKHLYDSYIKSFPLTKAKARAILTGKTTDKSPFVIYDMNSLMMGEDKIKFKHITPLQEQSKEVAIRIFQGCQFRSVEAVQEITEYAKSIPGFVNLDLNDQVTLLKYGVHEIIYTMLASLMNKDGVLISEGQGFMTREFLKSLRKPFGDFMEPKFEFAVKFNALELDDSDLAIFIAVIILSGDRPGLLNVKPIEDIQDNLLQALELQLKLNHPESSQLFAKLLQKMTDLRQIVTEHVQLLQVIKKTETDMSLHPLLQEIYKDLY
In short: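 GeneBLAzer PPARg UAS-bla HEK293H cells carrying a stably integrated beta-lactamase reporter were pre-incubated 5 h at 37C, then exposed to compounds in DMSO for 17 h at 37C; LiveBLAzer B/G FRET substrate was added for 1 h at room temperature and fluorescence read.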

[4] = target: Peroxisome proliferator-activated receptor gamma (Homo sapiens) (UniProt P37231); assay: qHTS assay to identify small molecule antagonists of the peroxisome proliferator-activated receptor gamma (PPARg) signaling pathway (AID 743191; calls by dose curve; note: series mostly up to about 63 µM; nearly all actives have a fitted effect of over 30% in size)
In short: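 GeneBLAzer PPARg UAS-bla HEK293H cells, 5 h post-plating, exposed to compounds 17 h at 37C. LiveBLAzer B/G FRET substrate added for 1 h at room temperature; beta-lactamase reporter read by fluorescence intensity.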

[5] = qHTS assay to identify small molecule antagonists of the peroxisome proliferator-activated receptor gamma (PPARg) signaling pathway - cell viability counter screen (AID 743194); note: nearly all actives have a fitted effect of over 55% in size
In short: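 Cytotoxicity counter screen in PPARg-bla HEK293H cells, same wells as reporter assay. Compounds plus 50 nM rosiglitazone (final) for 17 h at 37 C, then viability read by CellTiter-Glo luminescence.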

[6] = qHTS assay for small molecule agonists of the antioxidant response element (ARE) signaling pathway (AID 743202; active = well fitted activation curve with a large enough effect in the signal ratio in the repeat runs, not every such curve was filed as active; the % refers to the signal ratio; note: potency is the fitted concentration of half-maximal effect)
In short: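 Agonist mode reporter screen: HepG2 cells with ARE-controlled beta-lactamase are incubated with test compounds for 16 h at 37 C, and beta-lactamase activity is measured as fluorescence of cleaved B/G FRET substrate.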

[7] = qHTS assay for small molecule agonists of the antioxidant response element (ARE) signaling pathway - cell viability counter screen (AID 743203; calls by dose curve; note: nearly all actives have a fitted effect of over 55% in size)
In short: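 CellSensor ARE-bla HepG2 cells, 2,000 per well, rested 5 hrs at 37C/5% CO2, then exposed to compound in DMSO for 16 hrs; viability read as CellTiter-Glo luminescence after 30 min at room temperature, in the reporter wells.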

[8] = qHTS assay for small molecule activators of the heat shock response signaling pathway - cell viability counter screen (AID 743209); note: nearly all actives have a fitted effect of over 50% in size
In short: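 CellSensor HSE-bla HeLa cells, plated overnight at 37 C/5% CO2, were exposed to compounds in DMSO for 5 h at 37 C. Viability was then read in the same wells by CellTiter-Glo luminescence after 30 min at room temperature.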

[9] = qHTS assay to identify small molecule that activate the aryl hydrocarbon receptor (AhR) signaling pathway - cell viability counter screen (AID 743086);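 note: HepG2 liver cells carrying the AhR DRE luciferase reporter; series mostly up to about 70 µM; nearly all actives have a fitted effect of over 45% in size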
In short: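 HepG2-AhR-luc (HG2L7.5c1) cells, 4000/well, treated 24 h at 37 C with compound; viability measured as CellTiter-Fluor fluorescence after 30 min in the same wells as the luciferase read.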

[10] = qHTS assay for small molecule activators of the heat shock response signaling pathway (AID 743210; active = well fitted activation curve with a large enough effect in the signal ratio in the repeat runs, with a control signal flat, not every such curve was filed as active; the % refers to the signal ratio;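 note: HeLa cells with beta-lactamase reporter driven by heat shock elements; series mostly up to about 63 µM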)
In short: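 Quantitative high-throughput format using an engineered HeLa line in which heat shock response elements drive beta-lactamase; after 5 h with compound, cells received a B/G FRET substrate and fluorescence was read.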

SMILES | Potency [1] | Potency [2] | Potency [3] | Potency [4] | Potency [5] | Potency [6] | Potency [7] | outcome [8] | Potency [9] | outcome [10]
CC(C)CCCCCCCOC(=O)c1ccc(C(=O)OCCCCCCCC(C)C)c(C(=O)OCCCCCCCC(C)C)c1 | inactive | inactive | inactive | inactive | inactive | inactive | inactive | inactive |  | 
C=CC(C)CCC=C(C)C (configuration not stated) | inactive | inactive |  |  | inactive | inactive |  | inactive | inactive | inactive
C[C@]12CCC(=O)C=C1[C@@H]1C[C@@H]1[C@H]1[C@@H]3[C@@H]4C[C@@H]4[C@@]4(CCC(=O)O4)[C@@]3(C)CC[C@@H]12 | inactive | inactive |  |  | inactive |  | inactive | inactive | inactive | inactive
CCCCCCCCCCCCSCCOCCO | inactive | inactive |  |  | inactive | inactive | inactive |  | inactive | inactive
Clc1cc(Cl)c2c(c1)N=C1CCCCCN1C2 | inactive | inactive |  |  | inactive | inactive |  | inactive | inactive | inactive
CC(COc1ccccc1)NC(C)C(O)c1ccc(O)cc1 (configuration not stated) | inactive | inactive |  |  | inactive | inactive | inactive | inactive | inactive | 
CC(C)=CCC[C@H](C)CCO | inactive | inactive |  |  | inactive | inactive | inactive | inactive | inactive | inactive
NC(=O)c1cc[n+](CC2=C(C(=O)[O-])N3C(=O)[C@@H](NC(=O)Cc4cccs4)[C@H]3SC2)cc1 | inactive | inactive |  |  | inactive |  | inactive | inactive | inactive | inactive
CCC[Si](OC)(OC)OC | inactive | inactive |  |  |  | inactive |  | inactive | inactive | inactive
Nc1nc(Cl)nc2c1ncn2[C@H]1C[C@H](O)[C@@H](CO)O1 | inactive | inactive |  |  | inactive | inactive | inactive | inactive | inactive | inactive
C[C@H]1C[C@H]2[C@@H]3CCC4=CC(=O)C=C[C@]4(C)[C@@]3(F)[C@@H](O)C[C@]2(C)[C@@]1(O)C(=O)COP(=O)(O)O | inactive | inactive | inactive |  | inactive | inactive | inactive | inactive |  | inactive
CC(=O)CC/C=C(\C)CC/C=C(\C)CC/C=C(\C)CCC=C(C)C | inactive |  |  | inactive | inactive |  | inactive | inactive | inactive | inactive
COc1cccc([C@H](O)C2CCN(CCc3ccc(F)cc3)CC2)c1OC | inactive | inactive |  | inactive | inactive |  |  |  |  | inactive
COc1ccc(/C=C/c2cc(OC)cc(=O)o2)cc1 | inactive |  | inactive |  | inactive | 0.443 µM (active) | inactive | inactive | inactive | inactive
CCOc1ccc2c(c1)C(C)CC(C)(C)N2 (configuration not stated) | inactive |  |  | inactive | inactive | inactive | inactive | inactive | inactive | inactive
CC(C)(Cc1c[nH]c2ccccc12)NCC(O)COc1ccccc1C#N (configuration not stated) | inactive | 29.8 µM (active) |  |  | inactive |  |  | inactive |  | inactive
Cc1nc(C)c(C)nc1C | inactive |  | inactive |  |  |  | inactive | inactive | inactive | inactive
CCCCCC1CCC(=O)O1 (configuration not stated) | inactive |  |  | inactive |  | inactive | inactive | inactive | inactive | inactive
Clc1ccccc1-c1nc(-c2ccncc2)no1 | inactive |  | inactive | inactive | inactive | 1.68 µM (active) |  | inactive | inactive | inactive
Cc1cc(N)n(-c2ccccc2)n1 | inactive |  |  | inactive | inactive | inactive | inactive | inactive | inactive | inactive
Cc1nc2sccn2c(=O)c1CCN1CCC(=C(c2ccc(F)cc2)c2ccc(F)cc2)CC1 | inactive | inactive |  |  | inactive |  | inactive |  |  | inactive
CC(CCl)OC(C)CCl (configuration not stated) | inactive |  |  | inactive | inactive | inactive | inactive | inactive | inactive | inactive
FC(F)(Cl)C(F)(Cl)Cl | inactive |  | inactive | inactive |  | inactive |  | inactive | inactive | inactive
CCOc1cc(OCC)c(C(C)=O)cc1OCC | 26.8 µM (active) |  | inactive | inactive |  |  | inactive | inactive | inactive | 
COC(=O)Cc1cccc2ccccc12 | inactive | inactive |  |  |  | inactive | inactive | inactive |  | inactive
Sc1nc(S)nc(S)n1 | inactive | inactive |  |  | inactive |  | inactive | inactive |  | inactive
C/C=C1\[C@H]2C=C(C)C[C@]1(N)c1ccc(=O)[nH]c1C2 | inactive |  |  | inactive | inactive | inactive | inactive |  | inactive | inactive
